The values below come from PubChem BioAssay (NCI).

The panel holds about 83,000 compounds, 20% with a hit somewhere; the sample as a whole holds those more often.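 Method: cells in 96-well plates; compound added at one concentration; 48 h incubation; percent growth measured; values under 10 scored active.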 Values without a mark were called inactive. Activity calls are given as the source filed them.

The test system of this test is HOP-62 NSCLC. Nature of the test: NCI-60 one-dose screen, 48 h (100 = growth as untreated, 0 = no growth, -100 = all killed). Particulars: 10 µM unless noted.
Regarding `Cc1cc(-c2nc3ccccc3s2)ccc1NC(=O)COc1ccc(Cl)cc1`, the growth was 89.8%.
With `C[C@H](CCC(=O)O)[C@H]1CC[C@H]2[C@@H]3CC[C@@H]4/C(=C\c5ccco5)C(=O)/C(=C\c5ccco5)C[C@]4(C)[C@H]3CC[C@]12C`, the growth was 116%.
For `COc1cc2c(c(OC)c1OC)-c1ccc(N=NC(N)=S)c(=O)cc1[C@@H](NC(C)=O)CC2`, the growth was 7.96% (active).
For the compound `c1ccc(CSc2ncnc3nc[nH]c23)nc1`, the growth was 92.2%.
For the compound `CC(=O)Nc1ccc2c(c1)c(NC(C)=O)nn2C(=O)Nc1ccc(Cc2ccccc2)cc1`, the growth was 44.3%.
Regarding `COc1cc2c(=O)n(CC3CCCCC3)c3c4cc[nH]c4ncc3c2cc1OC`, the growth was 19.2%.
In the case of `COC1/C=C\OC2(C)Oc3c(C)c(O)c4c(O)c(c(CN(C)CCO)c(O)c4c3C2=O)NC(=O)/C(C)=C\C=C/C(C)C(O)C(C)C(O)C(C)C(OC(C)=O)C1C` (stereo not drawn), the growth was 89.7%.
The figure for `Cc1cc(N/N=C/c2nc(-c3ccc(Cl)cc3)oc2C)c2cc(Cl)ccc2n1` is 103%; for `C=C1CC[C@@H]2[C@](C)(COC(C)=O)[C@H](OC(C)=O)CC[C@@]2(C)[C@@H]1CC(NCc1ccc(F)cc1)C1=CCOC1=O` (stereo partly drawn) it is 78.7%.
In the case of `Cn1c2c(Cl)c(Cl)ccc2c2ccn3c(=O)c4ccccc4nc3c21`, the growth was 68%.
For the compound `CCOC(=O)Cc1cnn(C)c1NC(=O)c1ccc(Cl)cc1NC(C)=O`, the growth was 96.4%.
For the compound `COc1ccc(-c2cc(NC(=O)Nc3ccc(O)cc3)no2)cc1`, the growth was 88.5%.
On to `S=c1[nH]nc(CSc2ncnc3c2c(-c2ccccc2)cn3-c2ccc(Cl)cc2)o1`, for which the growth was 91%.
The figure for `COc1c(Cl)cc(Cl)cc1Cl` is 97.5%; for `COc1ccc(-c2nn(-c3ccccc3)cc2/C=C/C(=O)OCc2cn(-c3ccc(F)c(Cl)c3)nn2)cc1` it is 78.5%; for `COc1ccc2c(c1)C(=O)/C(=C/c1cccc(OCC(=O)Nc3nc4c(s3)CCCC4)c1)O2` it is 99.3%.
Turning to `CCN(CC)CC(C)Nc1ccc([N+](=O)[O-])c2sc3ccccc3c(=O)c12` (stereo not drawn), the growth is 46.2%.
On to `Cc1nn(-c2ccccc2)c2nc(C)n(-c3ccc(Br)cc3)c(=O)c12`, for which the growth is 35.1%.
Consider `OC(c1cc(-c2ccccc2)nc2ccc(Cl)cc12)C1CCCCN1` (stereo not drawn), for which the growth was 93.3%.
On to `COc1ccc(S(=O)(=O)NCCNc2nccc(-c3c(-c4cccc([N+](=O)[O-])c4)nc4sccn34)n2)cc1`, for which the growth was 99.3%.
With `COc1ccc(Cl)cc1Nc1nc(C(F)(F)F)ccc1C(=O)N/N=C/c1cccnc1`, the growth is 54%.
The same measure for `COc1ccc(-c2nn(-c3ccccc3)cc2/C=C2\SC(=O)NC2=O)cc1`: 101%.
With `Cc1ccc2c(c1)C(=O)c1c-2c(OCCCN(C)C)nc2ccccc12`, the growth is 19.9%.
With `Cc1ccc(-c2nc(/C=N/Nc3cc(C)nc4ccc(Br)cc34)c(C)o2)cc1`, the growth was 97.7%.
Turning to `CCCCNP1(NCCCC)=NP(NCCCC)(NCCCC)=NP(NCCCC)(NCCCC)=NP(NCCCC)(NCCCC)=N1`, the growth was 10.2%.
The figure for `COc1ccc(-n2cc(-c3ccccc3)c3c(SCC(=O)N/N=C/c4ccc([N+](=O)[O-])cc4)ncnc32)cc1` is 100%; for `Nc1cccc(-c2nc3sccn3c2-c2ccnc(NCCCNS(=O)(=O)c3ccc(C(F)(F)F)cc3)n2)c1` it is 19.5%.
Turning to `CCN(CC)CC(O)c1cc(-c2ccc(Cl)cc2)nc2c(C)c(Cl)ccc12` (stereo not drawn), the growth was -100% (active).
The same measure for `O=C1/C(=C/c2ccc(F)cc2)CN(C(=O)CCN2CCC(=NO)CC2)C/C1=C\c1ccc(F)cc1`: -37.7% (active); for `CC(C)C1=C[C@@]23CC[C@@H]4[C@](C)(CCC[C@@]4(C)C(=O)OCC#CCN4CCCC4)[C@H]2C[C@@H]1[C@H]1C(=O)OC(=O)[C@H]13`: 91.9%; for `Cc1ccc2c(c1)C(=O)/C(=C/c1ccc(OCC(=O)c3ccccc3)cc1)O2`: 87.5%.
For `Cc1ccc2c(c1)n([O-])c1cc(Cl)ccc1[n+]2=O`, the growth was 103%.
For `COc1ccccc1/C=C(/C(=O)c1ccccc1)c1ccccc1`, the growth was 114%.
Turning to `COc1nc2c(cc1S(=O)(=O)c1ccccc1)CCc1c-2cnn1-c1ccc(Cl)cc1`, the growth is 86.5%.
`CNc1cc2nc3cc(NC)c(C)cc3cc2cc1C`: the growth is 10.7%.
On to `Nc1c(C(=O)Nc2ccccc2)sc2nc3c(cc12)CN(CCc1ccccc1)CC3`, for which the growth is 99.2%.
Consider `CC(C)[C@@H]1CC[C@]2(C(=O)NCCCCN=C(N)N)CC[C@]3(C)[C@H](CC[C@@H]4[C@@]5(C)CCC(=O)C(C)(C)[C@@H]5CC[C@]43C)[C@@H]12`, for which the growth was 72.6%.
The same measure for `CCOC(=O)c1cnc2ccc(Br)cc2c1Nc1cccc(S(=O)(=O)NC)c1`: 92.3%.
